The values that follow come from PubChem BioAssay (Tox21).

A number with no mark means an inactive call. Results filed as inconclusive are left out. Calls of active or inactive are those of the source. Unless noted, calls come from the whole dose curve.

A short description of assay [1]: Nuclear factor erythroid 2-related factor 2/antioxidant responsive element (Nrf2/ARE) small molecule agonists: qHTS cell viability counter screen in human keratinocytes (AID 1919968; active = well fitted curve in the direction sought with a large enough effect in the repeat runs; an effect the other way counts as inactive or inconclusive; note: nearly all actives have a fitted effect of over 55% in size). The gist of the method:
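Cytotoxicity was multiplexed with the Nrf2/ARE luciferase assay in the same wells. Stably transfected HaCaT keratinocytes were treated with test compounds for 23 h at 37 C. Cell viability was then measured by CellTiter-Fluor fluorescence.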
For orientation: In qHTS, concentration-response curves come from the screen itself.

Assay [2] addresses Gonadotropin-releasing hormone receptor (Homo sapiens) (UniProt P30968). As to the kind of experiment: Human gonadotropin-releasing hormone receptor (GnRHR) small molecule agonists, calcium flux assay in GnRHR-HEK293 cells (AID 1920063). Note: nearly all actives have a fitted effect of over 35% in size. The gist of the method: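 Agonist activity was measured as intracellular calcium flux in HEK293 cells engineered to stably express human GnRHR. After dye loading for 1 hour at 37 C, compounds in DMSO were added and fluorescence was followed for 3 minutes.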
(In general: A change in cytosolic calcium serves as a functional read-out for many receptors and channels.)

The target of assay [3] is KiSS-1 receptor (Homo sapiens) (UniProt Q969F8). As to the kind of experiment: Human kisspeptin (KISS1R) small molecule agonists, calcium flux assay in KISS1R-HEK293 cells (AID 1920064; active = well fitted curve in the direction sought with a large enough effect in the repeat runs; an effect the other way counts as inactive or inconclusive). The gist of the method: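 Agonist activity is monitored as intracellular calcium rise in engineered HEK293 cells carrying human KISS1R. Cells are dye-loaded for 1 h at 37 C before compound addition, and fluorescence is recorded for 3 min.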

Assay [4] can be described thus: G protein-coupled receptor (GPCR) small molecule agonists, calcium flux assay: HEK293 wild type cell line counter screen (AID 1920065). The gist of the method: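 Seed cells, incubate 18 h (37 C, 5% CO2); add calcium dye, 1 h at 37 C; pin-transfer compounds, ATP control or DMSO; read fluorescence 480/540 nm each second for 3 min.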
Assay [5] can be described thus: p53 small molecule agonists, cell-based qHTS assay: qHTS cell viability counter screen (AID 1963581). Note: nearly all actives have a fitted effect of over 45% in size. The gist of the method: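 Viability was counter-screened in parallel with the p53 agonist reporter by measuring intracellular ATP luminescence in the same HCT-116 p53RE-bla wells after 16 h compound treatment at 37 C.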
For assay [6], the target named is 5-hydroxytryptamine receptor 2A (Homo sapiens) (UniProt P28223). Kind of assay: 5-hydroxytryptamine receptor 2A (HTR2A) small molecule antagonists, cell-based qHTS assay (AID 1963586). Note: nearly all actives have a fitted effect of over 45% in size. The gist of the method: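 CHO cells stably expressing human HTR2A were plated for 18 h at 37 C, then loaded with calcium dye for 1 h. Compounds were preincubated 5 min at room temperature before DOI (4 nM solution) was added. Kinetic fluorescence was read for 3 min.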

The target is the same in assay [7]. Kind of assay: 5-hydroxytryptamine receptor 2A (HTR2A) small molecule agonists, cell-based qHTS assay (AID 1963587). Note: nearly all actives have a fitted effect of over 30% in size. The gist of the method: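 HTR2A-CHO cells, plated 18 h at 37 C/5% CO2, dye-loaded 1 h at 37 C; compounds in DMSO added by pin tool (agonist mode). Intracellular calcium flux read as kinetic fluorescence on FDSS over 2 min at 1 s intervals.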
Assay [8] deals with Muscarinic acetylcholine receptor M1 (Homo sapiens) (UniProt P11229). Kind of assay: Cholinergic receptor muscarinic 1 (CHRM1) small molecule antagonists, cell-based qHTS assay (AID 1963588). Note: nearly all actives have a fitted effect of over 40% in size. Note: potency is the fitted concentration of half-maximal effect. The gist of the method:
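Compounds were tested at 15 concentrations in three independent runs. Dye-loaded CHRM1-CHO cells were exposed 5 min at room temperature before stimulation by acetylcholine added at 50nM. Intracellular calcium was read kinetically on FDSS for 3 min.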

The target is the same in assay [9]. As to the kind of experiment: Cholinergic receptor muscarinic 1 (CHRM1) small molecule agonists, cell-based qHTS assay (AID 1963589). Note: nearly all actives have a fitted effect of over 35% in size. The gist of the method: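 Cells were plated and incubated 18 h at 37 C/5% CO2, loaded with calcium dye for 1 h at 37 C, then treated with compounds in DMSO. Fluorescence was recorded kinetically at 1 sec intervals.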
Assay [10] is described as follows: cAMP Responsive Elements (CRE) small molecule agonists, cell-based qHTS assay (AID 1963590). The gist of the method: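 Cells carrying a CRE-driven beta-lactamase reporter (HEK 293T) are seeded, incubated overnight (18 h), and treated with test compounds for 3 h at 37 C; reporter activity is then detected with a FRET substrate after 2 h at room temperature.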
A short description of assay [11]: cAMP Responsive Elements (CRE) small molecule antagonists, cell-based qHTS assay (AID 1963591; active = well fitted inhibition curve with a large enough effect in the signal ratio in the repeat runs, not every such curve was filed as active; the % refers to the signal ratio). The gist of the method:
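Cells (CRE-bla HEK 293T, DMEM with 10% dialyzed FBS and 25 mM HEPES) are seeded and incubated 18 h. Compounds are added with NKH477 agonist at 0.25 uM final for 3 h, then FRET substrate for 2 h.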

The target of assay [12] is Beta-2 adrenergic receptor (Homo sapiens) (UniProt P07550). As to the kind of experiment: Adrenergic beta2 receptor (ADRB2) small molecule agonists, cell-based qHTS assay (AID 1963593).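 Note: CHO cells stably overexpressing human ADRB2.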 The gist of the method:
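CHO cells stably over-expressing ADRB2 were plated overnight at 37C, then dosed with compounds plus a stimulation mix containing 100uM IBMX and 25uM Ro-20-1724 for 0.5hr at room temperature. cAMP was measured by HTRF competition, 1hr.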

The target of assay [13] is D(2) dopamine receptor (Homo sapiens) (UniProt P14416). As to the kind of experiment: Dopamine D2 receptor (DRD2) small molecule agonists, cell-based qHTS assay (AID 1963594). Note: nearly all actives have a fitted effect of over 35% in size. The gist of the method:
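HEK293 cells stably expressing DRD2 were cultured 24 h at 37 C, then given Ro20-1724 (0.1 mM final) and compounds for 10 min at room temperature. NKH477 (200nM) was then added for 30 min. cAMP was read by HTRF.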

Assay [14] shares this target. Kind of assay: Dopamine D2 receptor (DRD2) small molecule antagonists, cell-based qHTS assay (AID 1963595; active = well fitted inhibition curve with a large enough effect in the signal ratio in the repeat runs, with a control signal flat; the % refers to the signal ratio). The gist of the method:
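Antagonist mode in DRD2-HEK293 cells: after compound addition with 0.1 mM Ro20-1724, cells received quinpirole (12 nM) and NKH477 (200 nM) for 30 min at room temperature; HTRF cAMP read after 1 h detection.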

Assay [15] is described as follows: p53 small molecule agonists, cell-based qHTS assay with rat liver microsomes: qHTS cell viability counter screen (AID 1963580). Note: nearly all actives have a fitted effect of over 45% in size. The gist of the method:
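Counter screen for cytotoxicity under metabolic activation: rat liver microsomes and NADPH, 0.5 mg/mL final each, added with compounds to p53RE-bla HCT-116 cells; 16 h at 37 C, then ATP luminescence read.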

Assay [16] can be described thus: p53 small molecule agonists, cell-based qHTS assay with human liver microsomes (AID 1963577).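 Note: p53 response element beta-lactamase reporter cells with liver microsomes plus NADPH.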 The gist of the method: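 With metabolic activation: human liver microsomes (0.5 mg/mL final) plus NADPH (0.5 mg/mL final) added alongside compounds to p53RE-bla cells; 16 h 37 C exposure; beta-lactamase read by LiveBLAzer fluorescence.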
The nature of assay [17]: p53 small molecule agonists, cell-based qHTS assay with rat liver microsomes (AID 1963578). The gist of the method:
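Metabolic activation by rat liver microsomes and NADPH, each 0.5 mg/mL final, added right after compounds to p53RE-bla reporter cells (4,000/well, plated 5 h earlier). 16 h at 37 C, then LiveBLAzer substrate for 2 h at room temperature in the dark; fluorescence read-out.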

Assay [18] is described as follows: p53 small molecule agonists, cell-based qHTS assay with human liver microsomes: qHTS cell viability counter screen (AID 1963579). Note: nearly all actives have a fitted effect of over 45% in size. The gist of the method: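 Metabolic activation used human liver microsomes and NADPH, both 0.5 mg/mL final, over 16 hours at 37 C on p53RE-bla cells (4,000/well). Cytotoxicity measured by CellTiter-Glo luminescence, 30 min at room temperature.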

A short description of assay [19]: p53 small molecule agonists, cell-based qHTS assay (AID 1963582; active = well fitted activation curve with a large enough effect in the signal ratio in the repeat runs, not every such curve was filed as active; the % refers to the signal ratio). The gist of the method: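 Cells carrying a p53-responsive bla reporter are treated with test compounds for 16 h at 37 C; beta-lactamase activity is then detected with LiveBLAzer B/G FRET substrate after 2 h at room temperature.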
In assay [20] the target is Beta-2 adrenergic receptor (Homo sapiens) (UniProt P07550). As to the kind of experiment: Adrenergic beta2 receptor (ADRB2) small molecule antagonists, cell-based qHTS assay (AID 1963592). Note: nearly all actives have a fitted effect of over 50% in size. Note: potency is the fitted concentration of half-maximal effect. The gist of the method:
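Assay format: CHO-ADRB2 cells, 18-20hr seeding at 37C/5% CO2, then compound plus 1nM isoproterenol agonist mix for 0.5hr RT. Homogeneous time-resolved fluorescence cAMP detection after 1hr, expressed as 665/615 nm ratio.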

Gonadotropin-releasing hormone receptor (Homo sapiens), sequence (P30968 whole entry, looked up): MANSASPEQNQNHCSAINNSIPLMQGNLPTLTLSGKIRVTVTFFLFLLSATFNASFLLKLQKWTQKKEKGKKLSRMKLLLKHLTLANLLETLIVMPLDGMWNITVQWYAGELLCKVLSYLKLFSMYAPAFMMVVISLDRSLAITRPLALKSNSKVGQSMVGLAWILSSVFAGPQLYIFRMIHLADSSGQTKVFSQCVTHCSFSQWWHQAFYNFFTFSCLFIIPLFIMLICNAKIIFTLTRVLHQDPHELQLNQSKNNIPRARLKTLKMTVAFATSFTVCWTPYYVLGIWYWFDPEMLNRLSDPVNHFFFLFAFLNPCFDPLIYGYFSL
Beta-2 adrenergic receptor (Homo sapiens), sequence (P07550 whole entry, looked up): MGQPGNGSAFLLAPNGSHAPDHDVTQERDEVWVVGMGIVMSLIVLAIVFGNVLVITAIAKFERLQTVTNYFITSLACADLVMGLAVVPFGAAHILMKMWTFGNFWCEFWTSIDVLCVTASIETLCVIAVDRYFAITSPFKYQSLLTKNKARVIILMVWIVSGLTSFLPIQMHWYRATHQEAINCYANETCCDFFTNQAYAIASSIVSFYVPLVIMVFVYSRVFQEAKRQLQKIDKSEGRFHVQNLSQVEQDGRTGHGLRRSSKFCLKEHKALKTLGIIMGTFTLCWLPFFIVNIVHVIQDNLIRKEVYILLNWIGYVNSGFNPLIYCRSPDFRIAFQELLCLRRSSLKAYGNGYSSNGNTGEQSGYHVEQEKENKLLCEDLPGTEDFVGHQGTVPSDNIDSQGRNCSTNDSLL
D(2) dopamine receptor (Homo sapiens), sequence (P14416 whole entry, looked up): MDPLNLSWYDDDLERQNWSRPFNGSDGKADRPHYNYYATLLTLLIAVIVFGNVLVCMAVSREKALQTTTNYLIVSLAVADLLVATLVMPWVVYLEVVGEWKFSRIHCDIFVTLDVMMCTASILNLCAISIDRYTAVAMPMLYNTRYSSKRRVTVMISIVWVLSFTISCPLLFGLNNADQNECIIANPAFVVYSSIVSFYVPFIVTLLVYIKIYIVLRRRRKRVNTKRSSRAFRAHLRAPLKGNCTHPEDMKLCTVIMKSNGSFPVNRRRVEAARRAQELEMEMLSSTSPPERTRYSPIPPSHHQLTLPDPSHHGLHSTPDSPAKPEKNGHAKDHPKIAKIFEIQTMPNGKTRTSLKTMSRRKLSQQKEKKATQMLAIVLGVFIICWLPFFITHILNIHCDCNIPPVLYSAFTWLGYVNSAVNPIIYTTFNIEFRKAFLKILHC
5-hydroxytryptamine receptor 2A (Homo sapiens), sequence (P28223 whole entry, looked up): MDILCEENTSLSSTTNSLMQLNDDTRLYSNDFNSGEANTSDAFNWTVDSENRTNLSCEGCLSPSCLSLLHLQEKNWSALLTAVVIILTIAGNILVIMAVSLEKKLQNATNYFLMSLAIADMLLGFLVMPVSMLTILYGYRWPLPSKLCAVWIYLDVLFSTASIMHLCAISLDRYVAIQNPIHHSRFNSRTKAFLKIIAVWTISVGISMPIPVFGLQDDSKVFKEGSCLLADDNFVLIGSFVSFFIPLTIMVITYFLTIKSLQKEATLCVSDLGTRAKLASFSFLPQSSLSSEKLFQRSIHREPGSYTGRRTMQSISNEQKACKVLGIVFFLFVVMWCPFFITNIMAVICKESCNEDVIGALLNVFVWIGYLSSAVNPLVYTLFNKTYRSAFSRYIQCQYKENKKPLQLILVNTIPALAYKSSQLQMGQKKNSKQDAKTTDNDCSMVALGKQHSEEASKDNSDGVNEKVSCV
KiSS-1 receptor (Homo sapiens), sequence (Q969F8 whole entry, looked up): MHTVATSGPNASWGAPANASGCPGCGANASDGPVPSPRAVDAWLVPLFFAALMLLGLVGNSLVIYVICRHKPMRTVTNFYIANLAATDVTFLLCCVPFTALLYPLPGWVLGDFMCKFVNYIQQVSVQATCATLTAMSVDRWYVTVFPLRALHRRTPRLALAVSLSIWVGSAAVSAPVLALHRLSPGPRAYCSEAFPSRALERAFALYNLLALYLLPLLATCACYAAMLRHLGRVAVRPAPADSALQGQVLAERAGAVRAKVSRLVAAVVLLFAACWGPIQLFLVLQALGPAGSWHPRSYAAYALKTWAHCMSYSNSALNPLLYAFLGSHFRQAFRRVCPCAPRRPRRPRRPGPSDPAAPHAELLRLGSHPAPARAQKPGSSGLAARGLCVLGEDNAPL
Muscarinic acetylcholine receptor M1 (Homo sapiens), sequence (P11229 whole entry, looked up): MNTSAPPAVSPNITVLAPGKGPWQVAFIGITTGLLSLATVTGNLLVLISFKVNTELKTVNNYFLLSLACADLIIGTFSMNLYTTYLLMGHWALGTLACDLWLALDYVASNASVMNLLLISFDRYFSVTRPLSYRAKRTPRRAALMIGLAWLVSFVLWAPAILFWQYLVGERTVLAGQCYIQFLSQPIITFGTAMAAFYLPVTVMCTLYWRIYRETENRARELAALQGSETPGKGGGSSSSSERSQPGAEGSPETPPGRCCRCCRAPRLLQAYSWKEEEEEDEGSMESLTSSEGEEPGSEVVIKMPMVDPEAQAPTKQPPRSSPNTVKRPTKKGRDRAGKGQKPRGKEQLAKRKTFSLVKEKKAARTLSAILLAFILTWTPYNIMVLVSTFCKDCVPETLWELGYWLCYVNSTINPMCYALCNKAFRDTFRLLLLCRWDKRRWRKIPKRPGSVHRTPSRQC

Take `C=C(C)C(=O)OCCCCCCCCCC`: the Potency entry in assay [1], in [2], in assay [3], in [4], in assay [5] and in assay [6] was “inactive” in each case. Further, the Potency result in [7], in assay [9], in assay [10], in assay [11], in assay [12] and in assay [13] was “inactive” throughout. Also, the Potency entry in assay [14] was “inactive”. Also, the Potency in assay [8] is 42.4 µM (active).
In the case of `C=CCOc1ccccc1OCC(O)CNC(C)C` (centres undefined), the Potency result in assay [1], in [2], in [3], in assay [4], in assay [15] and in assay [7] was “inactive” throughout. Moreover, the Potency result in assay [8], in [9], in [10], in assay [11], in assay [13] and in assay [14] was “inactive” in each case.
As to `CC(C)COC(=O)/C=C/c1ccccc1`, the Potency entry in [1], in assay [2], in [3], in [16], in assay [17] and in [18] was “inactive” throughout. Also, the Potency entry in assay [5], in assay [19], in assay [6], in [7], in [8] and in assay [9] was “inactive” throughout. The Potency entry in assay [10], in [20], in assay [12], in assay [13] and in assay [14] was “inactive” in each case.
Regarding `CC(C)NC[C@@H](O)COc1ccc(CC(N)=O)cc1`, the Potency result in [1], in assay [2], in [3], in assay [19], in assay [10] and in assay [11] was “inactive” each time. The Potency result in assay [13] and in [14] was “inactive” throughout.
Consider `CCCCCCCC/C=C/CCCOC(C)=O`, for which the Potency result in [1], in assay [2], in [3], in [16], in assay [17] and in [15] was “inactive” in each case. Further, the Potency entry in assay [5], in assay [19], in [6], in [7], in assay [8] and in assay [9] was “inactive” throughout. The Potency entry in assay [10], in assay [11], in [20] and in [14] was “inactive” each time.
Take `CN(C)CCC(c1ccc(Cl)cc1)c1ccccn1` (centres undefined): the Potency entry in assay [1], in assay [2], in assay [3], in assay [4], in assay [5] and in assay [10] was “inactive” in each case. Moreover, the Potency result in assay [11], in assay [20], in assay [12] and in assay [13] was “inactive” throughout.
With `Cc1cccc(OCC(O)CNC(C)(C)C)c1C` (centres undefined), the Potency entry in [1], in assay [2], in assay [3], in [16], in [18] and in assay [15] was “inactive” each time. In addition, the Potency entry in assay [5], in assay [19], in assay [8], in assay [9], in [10] and in assay [11] was “inactive” in each case. Further, the Potency result in assay [14] is “inactive”. Moreover, the Potency in assay [20] is 0.0075 µM (active).
In the case of `CC(CO)(CO)CO`, the Potency result in assay [1], in assay [2], in [3], in [16], in assay [17] and in [18] was “inactive” each time. The Potency entry in [5], in assay [6], in assay [7], in [8], in assay [9] and in assay [10] was “inactive” in each case. For the same compound, the Potency result in assay [11], in [20], in assay [13] and in assay [14] was “inactive” throughout.
As to `C[C@H]1[C@H](NC(=O)/C(=N/OC(C)(C)C(=O)O)c2csc(N)n2)C(=O)N1S(=O)(=O)O` (stereo in doubt), the Potency result in [1], in [2], in assay [3], in assay [16], in assay [18] and in [15] was “inactive” in each case. Further, the Potency result in [5], in [10], in [11], in assay [20], in [13] and in [14] was “inactive” throughout.
